Measurements from PubChem BioAssay AID463208 (Broad Institute, 2010).

experiment: yeast HDAC inhibitors, dose response, mechanism study for Sdo1 growth activator project, cell lysate, fluorescence, yeast nuclear extract (AID 463208); conditions: yeast nuclear extract HDAC activity, fluorogenic substrate;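 active means AC50 at most tenfold above the top tested concentration; inconclusive means flat fit with 30 to 70% activity, or a poor fit; inactive means AC50 over tenfold above the top dose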

AC50, inactive:
O=C(CCSc1nc(-c2ccco2)cc(C(F)(F)F)n1)NCCc1cccs1 > 50 µM
Cc1ccc(Cn2c(Sc3ncccn3)nc3c2c(=O)[nH]c(=O)n3C)cc1 > 50 µM
COc1ccc(-c2c(C)sc(NC(=O)c3ccnn3C)c2C#N)cc1 > 50 µM
Cc1ccc2c(CC(=O)NNC(=O)c3ccccc3)coc2c1 > 50 µM
O=C(O)CCCn1nc(C(F)(F)F)c2c1CCCCC2 > 50 µM
O=C(C(c1ccccc1)c1ccccc1)N(Cc1ccco1)C1CCS(=O)(=O)C1 (configuration not stated) > 50 µM
CSCC[C@H](NC(=O)OC(C)(C)C)c1nnc(SCC(N)=O)o1 > 50 µM
O=C(CSc1nc(-c2ccco2)cc(C(F)(F)F)n1)NCc1cccs1 > 50 µM
CCOc1cccc(C(=O)NC(=S)NCc2cccnc2)c1 > 50 µM
CCOc1ccc(C(=O)NC(=S)NCc2cccnc2)cc1 > 50 µM
CCOC(=O)/C=C1\SCC(=O)N1CC(=O)NC1CCCCC1 > 50 µM
Cc1nc(CS(=O)(=O)c2ccccc2)cc(N2CCOCC2)n1 > 50 µM
O=C(Nc1ccccc1)c1ccc(NCC2CCCO2)c([N+](=O)[O-])c1 (configuration not stated) > 50 µM
CCOC(=O)/C=C1\SCC(=O)N1CC(=O)NC12CC3CC(CC(C3)C1)C2 > 50 µM
CC(C(=O)Nc1ccccc1)N1C(=O)c2ccccc2C1=O (configuration not stated) > 50 µM
CC(=O)N(C1=C(Cl)C(=O)c2ccccc2C1=O)C1CCCCC1 > 50 µM
Cc1nn(Cc2ccc(Cl)cc2)c(C)c1NC(=O)CSc1n[nH]c(C)c1[N+](=O)[O-] > 50 µM
Cc1sc(NC(=O)c2ccnn2C)c(C#N)c1-c1ccccc1 > 50 µM
O=C(COC(=O)Cc1cccs1)Nc1ccccc1 > 50 µM
Cc1nn(-c2ccccc2)c(C)c1NC(=O)c1cccs1 > 50 µM
Cc1ccc(NC(=O)c2ccc(NCC3CCCO3)c([N+](=O)[O-])c2)cc1 (configuration not stated) > 50 µM
CC(=O)N(C1CCCCC1)C1C(=O)C(=O)c2ccccc2C1=O (configuration not stated) > 50 µM
